Source: PubChem BioAssay AID2384 (Southern Research Specialized Biocontainment Screening …, 2010)
About 1,100 (48%) of roughly 2,300 compounds were called active. No rule for the calls is given here. The set was probably picked from earlier hits. The list shows a part of the results. Results with a measured potency or affinity are listed apart.

Assay: S. typhi counter-screen signal inhibition – fluorescence, 4 h, counter-screen for PhoP regulon inhibitor project, dose response (AID 2384)
Conditions: S. typhi GFP reporter counter-screen; series mostly up to 150 µM; inhibition: at the top concentration
With `COC(=O)c1cc2sccc2n1Cc1nc(-c2ccc(OC)cc2)oc1C` the “inhibition” value was -18.1% (inactive). In the case of `O=C(CSc1nc2ncc(Cl)cc2[nH]1)NCC(=O)Nc1ccc(F)c(F)c1F`, the “inhibition” value is reported as 36% (inactive). With `Nc1ncnc2nc(SCC(=O)Nc3cccc(C(F)(F)F)c3)[nH]c12` the “inhibition” value was -1.35% (inactive). For `c1cncc(CSc2ccc(-c3cccs3)nn2)c1`, the “inhibition” value was 3.59% (inactive). For `COc1ccc(CNc2nc3ccccc3n2C)c(O)c1`, the “inhibition” value was 9.23% (inactive). In the case of `CCN(CC)S(=O)(=O)c1ccc(/C(O)=C(\C#N)c2nc3ccccc3n2C)cc1`, the “inhibition” value is reported as -35.8% (inactive). With `Cn1c(-c2ccc(CN3CCCCC3)o2)nc2ccccc21` the “inhibition” value was 5.64% (inactive). For `CC1=C(c2ccccc2)SC2=NCCN21`, the “inhibition” value was 12.6% (inactive). In the case of `COCc1[nH]nc2c1C(c1c(F)cccc1Cl)C(C#N)=C(N)O2` (centres undefined), the “inhibition” value is reported as 14.4% (inactive). With `CC1(C)CC(N2CCN(c3ccccc3)CC2)=CC(=[N+]2CCCC2)C1` the “inhibition” value was -5.38% (inactive). For `CC1CCC[C@H](O)CCCCCc2cc(O)cc(O)c2C(=O)O1` (some centres undefined), the “inhibition” value was 6.87% (inactive). In the case of `CC1=C(C#N)CCC(=O)N1Cc1c(C)cc(C)cc1C`, the “inhibition” value is reported as -4.03% (inactive). For `Nn1cnnc1N/N=C\c1ccc(-c2ccccc2[N+](=O)[O-])o1`, the “inhibition” value was 5.18% (inactive). In the case of `O=[N+]([O-])c1ccc(/C=N/NC(=S)Nc2ccc(Cl)cc2Cl)s1`, the “inhibition” value is reported as 35.1% (inactive). In the case of `COc1ccc(CNC(=O)CCC(=O)N2C[C@H]3C[C@H](C2)c2cccc(=O)n2C3)cc1`, the “inhibition” value is reported as 13% (inactive). In the case of `Cc1cc(NS(=O)(=O)c2ccc(NC(=O)C(C)Oc3ccc4c(C)cc(=O)oc4c3)cc2)no1` (centres undefined), the “inhibition” value is reported as 15.6% (inactive). For `COc1cc(OC)nc(NC(=O)C(C)C)n1`, the “inhibition” value was -27% (inactive). For `CCNc1nc(N)nc(Oc2ccc(OCCOc3ccc(Cl)cc3Cl)nn2)n1`, the “inhibition” value was -7.02% (inactive). With `COc1cc(/C=C/C(=O)O)cc2c1OCCO2` the “inhibition” value was 1.36% (inactive). For `CCCC(CCC)C(=O)NCCN1CCOCC1`, the “inhibition” value was 9.01% (inactive). In the case of `CCn1nccc1C(=O)Nc1cc(Cl)cc(Cl)c1`, the “inhibition” value is reported as 16.1% (inactive). For `CCOC(=O)/C=C1/N(C)c2ccccc2C1(C)C`, the “inhibition” value was -0.1% (inactive). With `O=Cc1ccc(O)cc1O` the “inhibition” value was 12.6% (inactive). For `CCCOc1ccc(-c2cn3ccccc3n2)cc1`, the “inhibition” value was 27.4% (inactive). For `Cc1ccc(-c2noc(CN3CCCCC3)n2)cc1`, the “inhibition” value was -23.5% (inactive). With `Cc1ccc2nsnc2c1S(=O)(=O)NCc1ccc2c(c1)OCO2` the “inhibition” value was -30.8% (inactive). In the case of `Cc1[nH]nc2c1C(c1ccc(-c3ccccc3C#N)o1)C(C#N)=C(N)O2` (centres undefined), the “inhibition” value is reported as -6.53% (inactive). For `COc1ccc(NC(=O)CN(C)S(=O)(=O)c2ccc(Cl)cc2)cc1Cl`, the “inhibition” value was -14.6% (inactive). With `O=C(NCc1cccnc1)c1ccc(COc2ccc(Cl)cc2)cc1` the “inhibition” value was -28.3% (inactive). For `Cn1cc(S(=O)(=O)NCC2CCCO2)c(=O)n(C)c1=O` (centres undefined), the “inhibition” value was 19.2% (inactive). For `C[C@]1(OC(=O)/C=C/c2ccccc2)C[C@@H](O)[C@]2(O)C=CO[C@@H](O[C@@H]3O[C@H](CO)[C@@H](O)[C@H](O)[C@H]3O)[C@@H]21`, the “inhibition” value was 6.78% (inactive). In the case of `O=C(/C=C/c1ccccc1)NNC(=O)c1ccco1`, the “inhibition” value is reported as -2.38% (inactive). With `CC(=O)c1cccc(NC(=S)NNC(=O)c2ccco2)c1` the “inhibition” value was 21.6% (inactive). In the case of `O=C(/C=C/c1ccco1)NC(=S)Nc1cccc(-c2nc3ccccc3o2)c1`, the “inhibition” value is reported as -13.3% (inactive). For `O=C(NC(=S)Nc1c(F)cc(F)cc1Br)c1ccc2c(c1)OCCO2`, the “inhibition” value was -19% (inactive). With `COc1ccc(C(C(=O)Nc2ccc(C(C)C)cc2)N(Cc2ccco2)C(=O)CC2NC(=O)NC2=O)cc1` (centres undefined) the “inhibition” value was -0.89% (inactive). For `Nc1nc(=S)c2[nH]cnc2[nH]1`, the “inhibition” value was 32.3% (inactive). With `COc1ccc(C2C3=C(CC(C)(C)CC3=O)Nc3cc4c(cc32)OCO4)cc1` (centres undefined) the “inhibition” value was -48.3% (inactive). For `O=C(CSc1ccccc1)N1CCC(N2CCC(C(=O)N3CCCC3)CC2)CC1`, the “inhibition” value was -12.2% (inactive). With `C[C@@H](C(=O)NC1CCCC1)N1C(=O)N2CCc3c([nH]c4ccccc34)[C@@]2(C)C1=O` the “inhibition” value was -17.4% (inactive). With `CCOC(=O)c1cccc(NC(=O)C2CCC(CNc3c(N4CCOCC4)c(=O)c3=O)CC2)c1` (centres undefined) the “inhibition” value was -22.3% (inactive). With `CCN1CCN(C2=C(NS(=O)(=O)c3ccc(Br)cc3)C(=O)c3ccccc3C2=O)CC1` the “inhibition” value was 17.3% (inactive). For `COc1ccc(C(=O)N2CCN(C(=O)Cc3ccccc3)CC2)cc1OC`, the “inhibition” value was -1.09% (inactive). With `CC(=O)C1=C(O)C(=O)N(CCN2CCOCC2)C1c1ccccc1` (centres undefined) the “inhibition” value was 10.7% (inactive). In the case of `CCc1ccc(C(=O)CC2(O)C(=O)N(CN3CCOCC3)c3ccccc32)cc1` (centres undefined), the “inhibition” value is reported as 13.2% (inactive). In the case of `O=C(C[n+]1cn(C(F)F)c2ccccc21)c1ccc(Br)cc1`, the “inhibition” value is reported as -14.8% (inactive). With `O=C(c1cccs1)N1CCC(N2CCN(c3ccccc3)CC2)CC1` the “inhibition” value was -17.6% (inactive). With `CCN1CCN(c2cc(C)c3cc(NC(=S)N4CCN(c5ccccc5F)CC4)ccc3n2)CC1` the “inhibition” value was 35.7% (inactive). For `Cn1c(=NC(=O)COc2ccccc2)sc2cccc(F)c21`, the “inhibition” value was 0.24% (inactive). With `Cc1cc(NC(=O)/C=C/C(=O)N(c2ccccc2C)C(C(=O)NC2CCCC2)c2ccc(F)cc2)no1` (centres undefined) the “inhibition” value was 6.86% (inactive). With `CC(=O)c1c(N2CCN(c3cccc(Cl)c3)CC2)nc(=S)n(-c2ccccc2)c1C` the “inhibition” value was -38.1% (inactive). In the case of `Cc1ccc(NC(=O)c2cc(NC(=O)CCCC(=O)O)ccc2Cl)cc1Cl`, the “inhibition” value is reported as -19.6% (inactive). In the case of `CCc1cccc(NC(=O)CSC2=NS(=O)(=O)c3ccccc32)c1`, the “inhibition” value is reported as 7.63% (inactive). For `O=C(Cc1ccccc1)NCC(=O)Nc1cccc(Cl)c1`, the “inhibition” value was 6.95% (inactive). In the case of `Cc1cnc(C(=O)OCC(=O)Nc2cccc(Cl)c2)cn1`, the “inhibition” value is reported as 0.83% (inactive). In the case of `NC(=O)SCC(=O)Nc1ccc(Cl)c(Cl)c1`, the “inhibition” value is reported as 32% (inactive). For `O=C(COc1ccc(Cl)cc1)Nc1cccc(-c2ccc3nncn3n2)c1`, the “inhibition” value was -14.3% (inactive). In the case of `O=C(Nc1ccc(Cl)cc1)N1CCOC12CCC1(CC2)OCCO1`, the “inhibition” value is reported as 7.84% (inactive). With `CCOC(=O)c1ccc(NC(=O)CSC(=S)N2CCOCC2)cc1` the “inhibition” value was -22.6% (inactive).
